In all, about 5,500 compounds went through this assay and about 2,000 (36%) were called active. Inconclusive results (about 18%) are left out. Cut-off read from the data, not from the text of the source: active = normalized growth mostly below about 0.91 (no sharp cut-off); inconclusive = no clear call, values can overlap the other calls; inactive = mostly above about 0.92. The list shows a part of the results.
Assay: chemical genetic growth profiling, strain panel (AID 1159580);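 note: tested at 20 µM; growth read once vehicle control cultures reached saturation at 30 °C; 1 = growth at the plate median or of vehicle wells; lower values mean less growth of the strain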
Settings: S. cerevisiae deletion strains, growth OD

Measured: normalized growth

O=S1OCC2C(CO1)C1(Cl)C(Cl)=C(Cl)C2(Cl)C1(Cl)Cl (centres undefined)
active: locus YDR137W, strain rgp1, hits give low values 1.17 [resistant] | locus YJL166W, strain qcr8, hits give low values 0.875
inactive: locus YAL013W, strain DEP1, hits give low values 0.973 | locus YAL021C, strain ccr4, hits give low values 0.982 | locus YAL026C, strain drs2, hits give low values 0.98 | locus YAL030W, strain snc1, hits give low values 0.993 | locus YBL061C, strain skt5, hits give low values 1 | locus YBR009C, strain hhf1, hits give low values 0.989 | locus YBR021W, strain FUR4, hits give low values 0.993 | locus YBR023C, strain chs3, hits give low values 0.987 | locus YBR171W, strain sec66, hits give low values 0.974 | locus YBR229C, strain ROT2, hits give low values 0.998 | locus YBR231C, strain swc5, hits give low values 0.992 | locus YBR279W, strain paf1, hits give low values 1 | locus YCL011C, strain gbp2, hits give low values 0.98 | locus YCL016C, strain dcc1, hits give low values 0.999 | locus YCL029C, strain bik1, hits give low values 0.972 | locus YCL061C, strain MRC1, hits give low values 0.983 | locus YCL069W, strain vba3, hits give low values 0.99 | locus YCR088W, strain abp1, hits give low values 0.98 | locus YDL005C, strain med2, hits give low values 1 | locus YDL035C, strain GPR1, hits give low values 0.983 | locus YDL040C, strain nat1, hits give low values 0.994 | locus YDL074C, strain BRE1, hits give low values 0.999 | locus YDL101C, strain DUN1, hits give low values 0.972 | locus YDL134C, strain PPH21, hits give low values 0.997 | locus YDL185W, strain tfp1, hits give low values 0.948 | locus YDL192W, strain arf1, hits give low values 0.98 | locus YDR001C, strain nth1, hits give low values 0.974 | locus YDR069C, strain doa4, hits give low values 0.973 | locus YDR101C, strain arx1, hits give low values 0.992 | locus YDR150W, strain NUM1, hits give low values 0.991 | locus YDR159W, strain sac3, hits give low values 0.893 | locus YDR162C, strain NBP2, hits give low values 0.946 | locus YDR195W, strain ref2 1.04 | locus YDR297W, strain sur2, hits give low values 0.983 | locus YDR318W, strain mcm21, hits give low values 0.973 | locus YDR334W, strain swr1, hits give low values 0.99 | locus YDR335W, strain msn5, hits give low values 0.995 | locus YDR388W, hits give low values 0.981 | locus YDR392W, strain spt3, hits give low values 0.823 | locus YDR502C, strain sam2, hits give low values 0.96 | locus YEL003W, strain gim4, hits give low values 0.931 | locus YEL037C, strain rad23, hits give low values 1 | locus YEL061C, strain CIN8 (second series), hits give low values 0.983 | locus YEL061C, strain CIN8, hits give low values 0.992 | locus YER015W, strain faa2, hits give low values 0.993 | locus YER016W, strain bim1, hits give low values 0.991 | locus YER110C, hits give low values 0.986 | locus YER111C, strain swi4, hits give low values 0.997 | locus YER155C, strain BEM2 (second series), hits give low values 0.988 | locus YER155C, strain BEM2, hits give low values 0.973 | locus YER167W, strain BCK2, hits give low values 0.966 | locus YFR010W, strain ubp6, hits give low values 0.984 | locus YGL078C, strain dbp3, hits give low values 0.968 | locus YGL086W, strain mad1, hits give low values 0.975 | locus YGL167C, strain pmr1, hits give low values 0.989 | locus YGL173C, strain kem1, hits give low values 0.992 | locus YGL227W, strain vid30, hits give low values 0.987 | locus YGL240W, strain doc1, hits give low values 0.988 | locus YGL248W, strain PDE1, hits give low values 1.01 | locus YGL253W, strain hxk2, hits give low values 0.987 | locus YGR078C, strain PAC10, hits give low values 0.97 | locus YGR135W, strain pre9, hits give low values 0.978 | locus YGR229C, strain SMI1, hits give low values 0.992 | locus YGR252W, strain gcn5, hits give low values 0.984 | locus YHR013C, strain ard1, hits give low values 0.862 | locus YHR027C, strain rpn1, hits give low values 0.996 | locus YHR030C, strain SLT2, hits give low values 0.979 | locus YHR079C, strain IRE1 (second series), hits give low values 0.977 | locus YHR094C, strain hxt1, hits give low values 0.971 | locus YHR129C, strain ARP1, hits give low values 1.01 | locus YHR142W, strain chs7, hits give low values 0.971 | locus YHR200W, strain rpn10, hits give low values 0.972 | locus YIL066C, strain RNR3, hits give low values 0.966 | locus YIL073C, strain SPO22, hits give low values 0.887 | locus YIL125W, strain kgd1, hits give low values 0.982 | locus YIR030C, strain dcg1, hits give low values 0.98 | locus YJL092W, strain hpr5, hits give low values 0.987 | locus YJL095W, strain BCK1 (second series), hits give low values 1.01 | locus YJL095W, strain BCK1, hits give low values 0.999 | locus YJL115W, strain asf1, hits give low values 0.977 | locus YJL129C, strain trk1, hits give low values 0.888 | locus YJL134W, strain LCB3, hits give low values 0.966 | locus YJL154C, strain vps35, hits give low values 0.983 | locus YJL164C, strain tpk1, hits give low values 0.942 | locus YJL168C, strain set2, hits give low values 0.974 | locus YJL187C, strain SWE1 (second series), hits give low values 0.979 | locus YJL187C, strain SWE1, hits give low values 0.995

From PubChem BioAssay AID1159580 (chemical genetic matrix, 2015)
